# Target: Serine/threonine-protein kinase PAK 6 (Homo sapiens) (UniProt Q9NQU5)
# Conditions: at 1 µM
# 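Also: values are mean percent inhibition of PAK6 kinase.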
# Sequence of Serine/threonine-protein kinase PAK 6 (Homo sapiens) (Q9NQU5 whole entry, looked up): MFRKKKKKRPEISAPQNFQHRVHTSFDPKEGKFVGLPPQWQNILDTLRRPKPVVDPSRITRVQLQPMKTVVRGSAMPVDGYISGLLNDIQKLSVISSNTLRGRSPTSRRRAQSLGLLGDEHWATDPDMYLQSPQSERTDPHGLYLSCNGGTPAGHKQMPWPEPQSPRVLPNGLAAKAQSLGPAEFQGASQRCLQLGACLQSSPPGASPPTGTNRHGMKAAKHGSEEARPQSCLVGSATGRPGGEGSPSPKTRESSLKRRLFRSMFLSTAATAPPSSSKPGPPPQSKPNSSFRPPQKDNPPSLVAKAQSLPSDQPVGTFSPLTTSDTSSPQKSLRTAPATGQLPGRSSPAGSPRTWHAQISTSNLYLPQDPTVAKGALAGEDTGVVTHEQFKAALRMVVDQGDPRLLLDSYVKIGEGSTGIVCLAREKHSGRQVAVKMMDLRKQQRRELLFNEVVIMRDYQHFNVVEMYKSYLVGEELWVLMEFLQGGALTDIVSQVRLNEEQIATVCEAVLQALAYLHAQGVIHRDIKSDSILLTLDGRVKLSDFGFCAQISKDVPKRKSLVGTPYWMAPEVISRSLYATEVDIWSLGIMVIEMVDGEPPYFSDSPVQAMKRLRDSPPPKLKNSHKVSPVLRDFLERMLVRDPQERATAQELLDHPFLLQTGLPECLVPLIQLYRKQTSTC
row,SMILES,inhibition [%]
1,CN1CCN(C(=O)c2ccc(NC(=O)Nc3ccc(N(C)c4ccnc(Nc5ccc(CS(C)(=O)=O)cc5)n4)cc3)cc2)CC1,-8.2
2,CC(C)c1ccc2c(c1)NC(=O)/C2=N/Nc1ccc(S(N)(=O)=O)cc1,-5.25
3,C[C@@H](Oc1cc(-n2cnc3ccc(OC[C@@H](O)CO)cc32)sc1C(N)=O)c1ccccc1Cl,-6.36
4,CN(C)CCCn1c(-c2nonc2N)nc2cnccc21,-2.15
5,O=C1Nc2ccc(-c3cccnc3)cc2C1=Cc1cc(Br)c(O)c(Br)c1,7.69
6,CC(C)c1ccc(Nc2nccc(-c3cnn4ncccc34)n2)cc1,2.84
7,N#Cc1cccc(Nc2nccc(-c3cnn4ncccc34)n2)c1,-4.67
8,Cc1ccc(NC(=O)CC2CC2)cc1-c1ccc(C(=O)NCC2CC2)cc1,1.56
9,Cc1ccc2c(c1)/C(=N/Nc1ccc(S(N)(=O)=O)cc1)C(=O)N2,-8.53
10,CCS(=O)(=O)c1ccc(OC)c(Nc2nccc(N(C)c3ccc4c(C)n[nH]c4c3)n2)c1,-6.63
11,Nc1nccc(-c2c(-c3ccc(F)cc3)nn3cc(C(F)(F)F)ccc23)n1,5.02
12,N#Cc1c(NC(=O)c2ccccc2F)sc2c1CCCC2,3.35
13,Cc1cc(Cl)cc2c1NC(=O)C2=NNc1ccc(S(N)(=O)=O)cc1,-1.69
14,c1ccc(Cc2nc3ccc(Nc4ncnc5ccccc45)cc3[nH]2)cc1,7.47
15,Cc1ccc(O)cc1Nc1ccnc2ccc(S(C)(=O)=O)cc12,4.09
16,FC(F)(F)c1ccc(-c2nn3ncccc3c2-c2ccnc(Nc3ccc4c(c3)OCCO4)n2)cc1,15.5
17,Nc1ccc(C#Cc2cncnc2Nc2ccc(OCc3cccc(F)c3)c(Cl)c2)cc1,-1.86
